Most compounds without a hit are left out; they make up all but 4.5% or so of the library.
ZTA DNA inh: ZTA (EBV) inhibition in EBNA-1 counter-screen; actives 0.15% (n = 320,000); inhibition, % at 11 µM; ZTA-DNA binding, fluorescence polarization; P03206; in the data active = inhibition above about 33%
Target sequence (P03206 whole entry, looked up): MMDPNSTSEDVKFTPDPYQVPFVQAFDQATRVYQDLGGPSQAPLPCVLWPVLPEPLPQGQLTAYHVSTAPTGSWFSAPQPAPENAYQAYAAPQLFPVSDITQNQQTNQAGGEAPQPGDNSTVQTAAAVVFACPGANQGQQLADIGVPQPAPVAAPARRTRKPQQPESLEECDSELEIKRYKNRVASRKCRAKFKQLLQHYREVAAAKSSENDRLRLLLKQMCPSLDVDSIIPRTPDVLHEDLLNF
EBNA-1 inhibitor: blocks EBNA-1 binding to DNA; EBNA-1 DNA binding, fluorescence polarization; inhibition, % at 14.8 µM; actives 0.34% (n = 300,000); in the data active = inhibition above about 28%
GRIN3A LBD mod: modulators (binders) of human NR3A ligand-binding domain; actives 2.5% (n = 340,000); Tm shift relative to glycine control, % at 25 µM; NR3A LBD differential scanning fluorimetry, Tm shift; 0% = protein alone, 100% = glycine-bound protein;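 active = melting temperature shift of at least 10% of the positive control shift, at one fixed dose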
Rpn11 block: Rpn11 (human) deubiquitinase inhibition | human 26S proteasome, Ub4-pepOG fluorescence polarization; 20S core pre-blocked with epoxomicin | inhibition, % at 20 µM | actives 0.59% (n = 360,000);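 active = inhibition at 20 µM, scaled to each plate's controls, above about 33%, limit read from the data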
TPT1 inh: C. albicans TPT1 enzyme inhibition. recombinant caTPT1, FP RNA substrate dephosphorylation. inhibition, % at 5 µM. actives 0.81% (n = 300,000);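 active = inhibition above the mean of all tested compounds plus 3 SD, set per screening campaign, cut at about 24% in these data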;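 note: plate controls were DMSO alone for no effect and ferristatin control at 100 nM for full effect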
dFosB act: mouse delta FosB homodimer activation. purified delta FosB, TAMRA-CDK5 oligo fluorescence polarization; percent of positive-control signal above neutral wells. activation, % at 25 µM. actives 0.99% (n = 340,000). AID 493131;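 active = mean activation above about 17%, with every replicate also reaching it, limit read from the data, passing the limit was not always enough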
Target sequence (P13346 whole entry, looked up): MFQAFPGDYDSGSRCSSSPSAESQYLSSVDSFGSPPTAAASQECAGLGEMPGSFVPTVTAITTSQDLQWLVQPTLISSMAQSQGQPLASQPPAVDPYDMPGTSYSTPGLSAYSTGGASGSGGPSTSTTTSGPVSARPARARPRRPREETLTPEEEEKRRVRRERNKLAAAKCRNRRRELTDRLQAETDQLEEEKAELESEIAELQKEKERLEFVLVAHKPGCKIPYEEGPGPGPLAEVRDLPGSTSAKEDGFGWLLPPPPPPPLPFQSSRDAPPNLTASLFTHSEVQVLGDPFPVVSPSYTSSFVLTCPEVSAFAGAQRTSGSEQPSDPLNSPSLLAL
EBNA-1 inh conf: EBNA-1 (EBV) inhibition, confirmation. shares compounds with EBNA-1 inhibitor. Recombinant EBNA-1 DBD, Cy5-DNA fluorescence polarization. inhibition, % at 14.8 µM. actives 35% (n = 830). AID 2292;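 active = mean inhibition across replicates above a set limit taken from the earlier primary screen, cut at about 28% in these data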;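 note: plate controls were EBNA-1 protein with DMSO for no effect and wells lacking EBNA-1 for full effect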
ZTA DNA inh trip: counter-screen for EBNA-1 inhibitors: Epstein-Barr virus ZTA inhibitors, triplicate. 830 tested, under 10 active. inhibition, % at 11.1 µM. shares compounds with EBNA-1 inhibitor. Zta-ZRE DNA binding, Cy5 fluorescence polarization. AID 2328;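 active = mean inhibition over triplicates above a set limit taken from the primary EBNA-1 screen, cut at about 37% in these data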;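 note: purified full length Zta protein with Cy5 labeled ZRE DNA probe; 0% = Zta with DMSO and 100% = wells lacking Zta protein; inhibitors lower polarization by freeing the labeled DNA probe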
* = called active by the depositor; . = no result given.

SMILES | ZTA DNA inh | EBNA-1 inhibitor | GRIN3A LBD mod | Rpn11 block | TPT1 inh | dFosB act | EBNA-1 inh conf | ZTA DNA inh trip
COCCNC(=O)c1ccc(-n2c(SCc3cc(F)ccc3F)nc3ccccc3c2=O)cc1 | -8.0 | 39.6* | -4.4 | -5.2 | -0.3 | 3.2 | 9.3 | -4.5
O=c1c2ccccc2nc(/C=C/c2cc(Br)ccc2O)n1CCCO | -10.2 | -4.8 | 5.7 | -1.2 | -1.8 | -1.4 | . | .
Cc1ccc(NC(=O)c2ccc(N3CCCC3=O)cc2)cc1S(=O)(=O)N1CCCCC1 | -16.7 | . | 1.1 | -0.4 | . | -2.5 | . | .
COc1ccccc1N1CCN(c2ccc([N+](=O)[O-])cc2Cl)CC1 | 1.9 | 38.2* | 0.5 | -16.0 | -2.5 | -10.3 | -12.9 | -1.8
COC(=O)Cc1c(C)c2ccc(OCC(=O)N3CCCC(C)C3)c(C)c2oc1=O (stereo not given) | -6.5 | 48.0* | -5.9 | -14.7 | -2.6 | -14.3 | -17.9 | -10.0
Cc1cc(C(=O)C(C(c2ccccc2)N2CCOCC2)N2CCOCC2)ccc1Cl (stereo not given) | . | . | -2.1 | 3.9 | . | -7.8 | . | .
CCOC(=O)c1sc2nc(CSc3ccccc3)nc(NCCN(C)C)c2c1C | 2.4 | 5.6 | -2.2 | 5.9 | 3.4 | -1.2 | . | .
N#C/C(=C\c1cn(Cc2ccccc2C#N)c2ccccc12)C(=O)NCc1cccs1 | -13.8 | 30.8* | . | . | 2.2 | . | 2.3 | -8.3
O=C(Nc1ccc(S(=O)(=O)N2CCOCC2)cc1)c1ccc([N+](=O)[O-])o1 | 7.1 | -11.0 | -2.2 | -5.4 | -1.1 | 2.1 | . | .
O=C(Nc1ccc(N2CCN(c3ccc(C(F)(F)F)cn3)CC2)nc1)c1cccs1 | 1.7 | 39.2* | 7.8 | 9.0 | 4.5 | -14.5 | 14.3 | -2.9
COC(=O)c1cn(NC(=O)/C=C/c2cc(OC)ccc2OC)c(=O)c2ccccc12 | 7.4 | 42.3* | -22.1 | -2.1 | 1.8 | 12.4 | 13.5 | 2.2
Cc1ccc(-c2nc(N=Nc3ccc(O)cc3)n[nH]2)cc1 | 7.3 | -1.1 | 1.0 | 13.2 | 0.0 | -0.4 | . | .
Cc1cccc(C(=O)N[C@H](C(=O)Nc2cc(S(=O)(=O)N3CCCCC3)ccc2C)C(C)C)c1 | 1.8 | 10.4 | -0.2 | -3.8 | -0.3 | 0.8 | . | .
COc1cccc(N2CCN(S(=O)(=O)c3ccc(-c4cnc(C5CC5)o4)cc3)CC2)c1 | -5.5 | 90.9* | 2.6 | -4.3 | -1.4 | 2.5 | 84.2* | 1.7
Nc1c(C(=O)Nc2ccc3c(c2)OCCO3)nnn1Cc1cccc(F)c1 | 6.6 | 34.9* | . | -5.1 | -0.5 | -0.6 | 87.3* | -0.2
COc1ccc(NC(=O)CN(C)C(=O)c2cc(-c3ccc(OC)cc3)nc3ccccc23)cc1 | 3.0 | 31.4* | -0.4 | 7.2 | -0.1 | -4.4 | 0.1 | -3.5
COc1ccc(N2CCN(S(=O)(=O)c3cc4c(cc3C)NC(=O)CO4)CC2)cc1 | 14.7 | 33.0* | -2.5 | 7.6 | -3.4 | 13.5 | 18.0 | 1.5
O=C(N/N=C\c1ccc(CNS(=O)(=O)c2ccc(Cl)cc2)o1)C(=O)Nc1ccc(Oc2ccccc2)cc1 | 7.3 | 29.3* | -3.8 | 3.7 | 2.3 | 3.6 | 30.4* | -0.6
O=C(Nc1cccc(S(=O)(=O)NC2=NCCCCC2)c1)c1cc(-c2ccco2)nc2ccccc12 | -1.2 | 38.7* | -1.3 | 40.9* | 1.6 | -7.5 | 18.3 | -6.7
NC(=O)c1c(NC(=O)c2ccc(N3C(=O)CCC3=O)cc2)sc2c1CCCC2 | -7.9 | . | -1.6 | 7.9 | . | -6.4 | . | .
COC(=O)CSc1nc2nc(C)c(Br)cc2[nH]1 | 7.4 | 7.8 | -0.3 | 2.3 | -0.4 | -7.5 | . | .
CCCNC(=O)c1cc(C2CCCCN2C(=O)c2cccs2)on1 (stereo not given) | . | . | . | 2.6 | . | . | . | .
CC(=O)c1ccc(NC(=S)N2CCN(CCN3C(=O)c4cccc5cccc(c45)C3=O)CC2)cc1 | -7.5 | -2.0 | 1.4 | -5.2 | -0.6 | 12.8 | . | .
COc1ccccc1NC(=O)Nc1ccc(C(N)=O)cc1 | 0.0 | 46.2* | 4.2 | -5.4 | -4.2 | 10.1 | -9.3 | 11.6
COc1ccc(C(=O)Nc2ccccc2C(=O)NC(Cc2ccc(O)cc2)C(=O)NNC(=O)c2ccccc2)cc1 (stereo not given) | -16.3 | 82.4* | -18.4 | -0.9 | -2.4 | 3.1 | -8.5 | -10.1
SMILES | ZTA DNA inh | EBNA-1 inhibitor | GRIN3A LBD mod | Rpn11 block | TPT1 inh | dFosB act | EBNA-1 inh conf | ZTA DNA inh trip
Cc1cccc(N2CCN(S(=O)(=O)c3ccc4c(c3)n(C)c(=O)c(=O)n4C)CC2C)c1 (stereo not given) | 6.2 | 35.5* | -1.7 | -19.5 | -1.0 | -0.5 | 0.2 | 13.6
COC(=O)c1ccc(COC(=O)C(NC(=O)Cc2ccccc2)C(C)C)cc1 (stereo not given) | . | . | 0.9 | -0.1 | . | -3.7 | . | .
COc1ccc(Cl)cc1NC(=O)COC(=O)CCc1cc(OC)c(OC)c(OC)c1 | 19.3 | 5.2 | -0.6 | 0.8 | 0.8 | -13.8 | . | .
O=C(CNC(=O)c1ccco1)NCC(=O)OCc1ccc(C(=O)Oc2ccc(Cl)cc2)cc1 | 10.4 | 89.1* | 1.1 | 6.4 | -2.5 | 1.3 | 9.2 | 5.3
Cc1ccc2cccc(NC(=S)NC(=O)c3ccnn3C)c2n1 | -21.4 | 39.9* | -0.8 | 1.7 | 2.8 | -2.1 | 32.1* | 5.1
COc1ccc(C(=O)Nc2nnc(Cc3cccs3)s2)cc1OC | 11.6 | 29.5* | -1.3 | 0.6 | 3.3 | 1.9 | 51.5* | 8.1
COc1ccc2oc(=O)c(/C(C)=N/Nc3nc(-c4cc(C)ccc4C)cs3)cc2c1 | -1.4 | 3.5 | -3.7 | 8.4 | 4.0 | -10.0 | . | .
COc1cccc(NC(=O)CN(C)C(=O)C(CCSC)NC(=O)c2ccco2)c1 (stereo not given) | -6.0 | . | 2.5 | 3.0 | . | -3.1 | . | .
Cc1ccc(-n2nc3c(c2NC(=O)c2ccc4c(c2)OCO4)CSC3)cc1 | 4.7 | 46.5* | 0.6 | -5.6 | -4.7 | -11.4 | 24.8 | 8.5
Cn1cc([N+](=O)[O-])c(C(=O)N2CCCCCC2)n1 | -2.7 | 12.3 | -25.7 | -1.9 | -1.0 | 2.9 | . | .
Cc1cc2nc(-c3cccc(NC(=O)c4ccc(Br)o4)c3)oc2cc1C | 1.8 | 50.9* | 2.5 | 0.4 | 4.3 | -3.1 | 15.2 | -2.5
CCN(CC)S(=O)(=O)c1cc(NC(=O)CSc2nc3c(cc2C#N)C(=O)CC(C)(C)C3)ccc1C | 9.5 | 32.0* | -3.7 | -3.2 | -3.9 | -5.4 | -7.8 | -12.1
Cc1cccc(N2CCN(C3=NC(=O)/C(=C\c4cn[nH]c4-c4ccccc4)S3)CC2)c1 | -10.4 | 67.3* | -3.4 | -1.6 | -2.2 | -0.3 | 29.1* | 11.9
CSCc1ccc(C(=O)OCC(=O)NC2CCCC2)o1 | . | . | . | -3.8 | . | . | . | .
CC(C)CC1(C)NC(=O)N(CC(=O)Nc2ccc3c(c2)CCC3)C1=O (stereo not given) | 10.9 | -0.7 | 0.4 | -1.8 | 2.8 | -5.5 | . | .
CSc1ncc(C(=O)Nc2ccc(C(C)=O)cc2)c(C)n1 | . | . | -1.1 | 22.7 | . | -3.8 | . | .

Screening data: PubChem BioAssay, several laboratories
